Screening results from PubChem BioAssay.
DT40 TDP1 no CPT: qHTS for Inhibitors of human tyrosyl-DNA phosphodiesterase 1 (TDP1): qHTS in cells in absence of CPT | 420,000 tested, 15% active | Potency, µM (highest dose often 46.2 µM), most hits filed as inhibitors | DT40 Tdp1-/- hTDP1 cells, no CPT, ATP luminescence, 48 h; note: nearly all actives have a fitted effect of over 55% in size
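Growth kinetics read by CellTiter-Glo luminescence after ≥48 hr at 37 °C. Cells: DT40 Tdp1-/- stably carrying human TDP1, 400 per well, compound exposure in the absence of CPT (DMSO vehicle).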
ClpP mod: qHTS Assay for Activators of ClpP | 340,000 tested, 1.9% active | Potency, µM (highest dose often 57.5 µM) | ATP-dependent Clp protease proteolytic subunit (Bacillus subtilis (strain 168)), P80244 | purified B. subtilis ClpP, FRET peptide cleavage, 20 min; active = well fitted falling curve with a large enough effect; inconclusive = small, poorly fitted or top-dose-only effect; inactive = no such curve, though single readings can be large or run the other way; note: the source files actives as falling curves though it sought activators and does not explain the sign; nearly all actives have a fitted effect of over 65% in size
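FRET quenching reversal measured ClpP activation: 10 microg/mL B. subtilis ClpP at pH 8 with the FRET-FV decapeptide, read at 430 nm after 320 nm excitation. The 20-min minus 0-min signal was scaled between DMSO/no-enzyme wells and ADEP (5.8 microM final).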
TDP1 inh: inhibitors of human tyrosyl-DNA phosphodiesterase TDP1 | Q9NUW8 | 350,000 tested, 0.28% active | recombinant TDP1, AlphaScreen DNA substrate cleavage | Potency, µM (series often up to 130 µM), usual class: inhibitors; note: nearly all actives have a fitted effect of over 40% in size
Target sequence (Q9NUW8 whole entry, looked up): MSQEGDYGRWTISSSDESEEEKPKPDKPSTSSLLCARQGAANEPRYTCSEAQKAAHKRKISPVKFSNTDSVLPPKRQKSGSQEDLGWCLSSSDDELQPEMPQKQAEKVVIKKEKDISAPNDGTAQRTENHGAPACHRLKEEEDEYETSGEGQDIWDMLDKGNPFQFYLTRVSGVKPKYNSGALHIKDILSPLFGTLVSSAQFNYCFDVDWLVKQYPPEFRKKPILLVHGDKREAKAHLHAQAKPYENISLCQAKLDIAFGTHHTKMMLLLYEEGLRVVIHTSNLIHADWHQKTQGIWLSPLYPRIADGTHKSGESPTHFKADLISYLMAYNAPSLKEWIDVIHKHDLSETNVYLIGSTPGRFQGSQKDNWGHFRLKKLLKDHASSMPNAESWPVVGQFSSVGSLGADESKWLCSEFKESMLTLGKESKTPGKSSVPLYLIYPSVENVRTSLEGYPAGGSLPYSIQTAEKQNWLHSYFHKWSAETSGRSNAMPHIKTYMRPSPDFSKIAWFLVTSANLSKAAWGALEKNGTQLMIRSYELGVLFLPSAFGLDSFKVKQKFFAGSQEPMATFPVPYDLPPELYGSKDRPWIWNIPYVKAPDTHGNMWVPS
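AlphaScreen read-out: signal falls as enzyme removes the 3' tyrosine-FITC from a 5'-biotinylated DNA oligo (15 nM, 5 min, RT). Enzyme was E. coli-made recombinant Tdp1 at 1 nM, exposed to compound for 15 min beforehand; beads 10 ug/ml, 10 min.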
DT40 TDP1 CPT: DT40-hTDP1 cell growth loss with CPT. chicken DT40 Tdp1-/-;hTDP1 cells + 20 nM CPT, ATP luminescence, 48 h. Potency, µM (series often up to 46.2 µM), most hits filed as inhibitors. 420,000 tested, 12% active; note: nearly all actives have a fitted effect of over 55% in size
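Cell growth measured by CellTiter-Glo luminescence after a minimum 48 h, 37 C compound exposure with 20 nM CPT in Tdp1-knockout DT40 cells stably expressing hTDP1, seeded 400/well; qHTS titration format.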
Each line names hits and unclear results; the compound was inactive in the other large screens. An excerpt weighted towards active compounds, which were near 17% of everything screened. Unless noted, calls come from the whole dose curve; as a rule, active = well fitted curve in the direction sought with a large enough effect; inconclusive = small, poorly fitted or top-dose-only effect, or another doubt; inactive = no such curve, though single readings can be large; an effect the other way counts as inactive or inconclusive.

CC1CCN(CCCNC(=O)C2CCCN(c3ncnc4c3nc3n4CCCCC3)C2)CC1 (configuration not stated)	none (no result: ClpP mod)
CC1Nc2ncnc(N3CCN(c4ccccc4)CC3)c2N(Cc2ccc(Cl)cc2)C1=O (configuration not stated)	DT40 TDP1 no CPT 18µM, DT40 TDP1 CPT inconclusive
Cc1ccc(CNC(=O)C2CCC(=O)N(C3CC3)C2)cc1 (configuration not stated)	none
CCCCCc1ccc(OCCCC[n+]2ccccc2)c(CCCCC)c1	DT40 TDP1 no CPT 2.59µM, DT40 TDP1 CPT 2.59µM (no result: ClpP mod)
Cc1ccc(S(=O)(=O)Oc2ccccc2/C=C2/SC(=O)NC2=O)cc1	none
CCc1cc(C(=O)NC2CCCc3c2cnn3-c2cccc(C)c2C)n(C)n1 (configuration not stated)	DT40 TDP1 no CPT 0.164µM, DT40 TDP1 CPT 0.206µM
O=C(N/N=C/c1ccccn1)c1ccc(N/N=C/c2ccccn2)cc1	none
CCc1nc2c(OCc3ccc(Cl)cc3Cl)cccn2c1N(C)C(=O)CC(C)C	DT40 TDP1 no CPT 6.5µM, DT40 TDP1 CPT inconclusive (no result: TDP1 inh)
COC(=O)CSc1nnc([C@H](Cc2ccccc2)NC(=O)OC(C)(C)C)o1	none
Cc1ccc(-n2ncc(C(=O)N3CCN(c4ccccn4)CC3)c2C2CCN(C(=O)OC(C)(C)C)CC2)cc1	DT40 TDP1 no CPT inconclusive, DT40 TDP1 CPT inconclusive
CCOc1ccc(NC(=O)C(=O)NCCc2csc(-c3ccc(F)cc3)n2)cc1	none
OC(c1ccc(-c2ccccc2)cc1)c1ncc(-c2ccccc2)[nH]1 (configuration not stated)	DT40 TDP1 no CPT inconclusive, DT40 TDP1 CPT inconclusive (no result: TDP1 inh)
CN(Cc1ccccc1)CC1C2CCC(C2)C1O (configuration not stated)	none (no result: ClpP mod, TDP1 inh)
Cc1ccc(C2=CC(c3ccc(N(C)C)cc3)n3nnnc3N2)cc1 (configuration not stated)	DT40 TDP1 no CPT 21µM, DT40 TDP1 CPT 18µM
CC1CC(C)CN(C(=O)CSc2nnc(-c3ccc(Cl)cc3)o2)C1 (configuration not stated)	DT40 TDP1 no CPT 18µM, DT40 TDP1 CPT inconclusive
CCn1ncc(Br)c1C(=O)Nc1c(C)nn(Cc2c(F)c(F)c(F)c(F)c2F)c1C	DT40 TDP1 no CPT inconclusive, DT40 TDP1 CPT 16µM
O=C(Nc1cccc2c1CCCC2)c1cc(C2CCCCN2C(=O)OCCF)on1 (configuration not stated)	DT40 TDP1 no CPT 9.2µM, DT40 TDP1 CPT 9.2µM (no result: TDP1 inh)
Nc1nc(N)c2cc(S(=O)(=O)c3ccc4ccccc4c3)ccc2n1	DT40 TDP1 no CPT 1.8µM, ClpP mod inconclusive, DT40 TDP1 CPT inconclusive (no result: TDP1 inh)
CCN(c1ncnc2c1c(-c1ccccc1)cn2-c1ccccc1)C1CCCCC1	none
CC(C)(C)N1C(=O)[C@H]2[C@H]3[C@H](O)[C@H](O)C/C(=N/OC[C@@H](O)COCc4ccco4)[C@@H]3CC[C@@H]2C1=O	none (no result: DT40 TDP1 no CPT, ClpP mod, DT40 TDP1 CPT)
CCN(CC)CCC(c1cc(OC)c(OC)c(OC)c1)c1c(OC)cc(OC)c2c(C)cc(=O)oc12 (configuration not stated)	DT40 TDP1 no CPT 23.1µM, DT40 TDP1 CPT 9.2µM
Clc1ccccc1CN1CCN(/N=C/c2ccncc2)CC1	DT40 TDP1 no CPT 16µM, DT40 TDP1 CPT 13µM
CCC(C)Sc1ccc([C@H]2N[C@@](C)(C(=O)OC)[C@H]3C(=O)N(C)C(=O)[C@@H]23)cc1 (some centres not stated)	DT40 TDP1 no CPT inconclusive
Cc1ccc(-c2nc(C(=O)NCCCN3CCOCC3)cc3c2[nH]c2ccccc23)cc1	DT40 TDP1 no CPT 3.3µM, DT40 TDP1 CPT 3.3µM (no result: TDP1 inh)
COc1cc(C2c3cc4c(cc3CC3COC(=O)N32)OCO4)cc(OC)c1OC (configuration not stated)	DT40 TDP1 no CPT 0.92µM, DT40 TDP1 CPT 0.82µM (no result: TDP1 inh)
Cc1cc(C)cc(NC(=O)NCc2c(-c3ccccc3)noc2C)c1	none
CCC(C)(C)c1ccc(OCCCC[n+]2ccccc2)c(C(C)(C)CC)c1	DT40 TDP1 no CPT 0.0116µM, DT40 TDP1 CPT 0.581µM
CC(=O)N(C)c1ccc(NC(=O)/C=C/c2ccccc2Cl)cc1	DT40 TDP1 no CPT 13µM, DT40 TDP1 CPT inconclusive
Cc1ccc(C(=O)/C=C/c2cn(CC(O)CN3CCCCCC3)c3ccccc23)cc1 (configuration not stated)	DT40 TDP1 no CPT 21µM, DT40 TDP1 CPT 12µM
COc1ccc(C(C(=O)NC2CCCC2)N(C(=O)c2snc(C(N)=O)c2N)c2ccccc2OC)cc1OC (configuration not stated)	none (no result: TDP1 inh)
CCOCCCNC(=O)c1cc(=O)n(Cc2cccc(C)c2)c2ccccc12	DT40 TDP1 no CPT 21µM, DT40 TDP1 CPT inconclusive (no result: ClpP mod)
Cc1ccc(OCCCC(=O)Nc2ccc(N3CCOCC3)cc2)c(C)c1	none
O=C(COC(=O)c1ccccc1-n1cnnn1)c1ccccc1	none (no result: ClpP mod)
Cc1onc(-c2ccccc2)c1C(=O)N(Cc1ccccc1)C(C)C	DT40 TDP1 no CPT 26µM, DT40 TDP1 CPT inconclusive (no result: TDP1 inh)
